Source: PubChem BioAssay
The list is not random: actives were taken first. Their share in the collection is about 1.2%.
NOD2 RIPK2 PPI: NOD2-RIPK2 binding disruptors in cells, primary screen, fluorescence, CHO cells, BLA complementation. Receptor-interacting serine/threonine-protein kinase 2 (Homo sapiens), O43353. CCF4 ratio. inhibition, % at 4.98 µM. 360,000 tested, 0.38% active. AID 624267, 2012; in the data active = inhibition above about 21%
TLR4-MyD88 BLA: inhibitors of TLR4-MyD88 association in cells, primary screen, cell-based, HeLa CL3-4, BLA complementation, FRET ratio. HeLa CL3-4 TLR4/MyD88 BLA complementation. inhibition, % at 8.4 µM. 200,000 tested, 0.18% active. AID 861, 2007; in the data active = inhibition above about 25%
ABHD5 PLIN5 PPI: ABHD5-PLIN5 interaction inhibitors, primary screen, cell lysate, split luciferase complementation, luminescence; Perilipin-5 (Homo sapiens) + 1-acylglycerol-3-phosphate O-acyltransferase ABHD5 (Homo …; 360,000 tested, 0.78% active; Split G. princeps luciferase complementation, 4 h; inhibition, % at 4 µM;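 active = inhibition above the mean inhibition across every tested compound plus 3 SD, cut at about 22% in these data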
Target sequence (Q00G26 whole entry, looked up): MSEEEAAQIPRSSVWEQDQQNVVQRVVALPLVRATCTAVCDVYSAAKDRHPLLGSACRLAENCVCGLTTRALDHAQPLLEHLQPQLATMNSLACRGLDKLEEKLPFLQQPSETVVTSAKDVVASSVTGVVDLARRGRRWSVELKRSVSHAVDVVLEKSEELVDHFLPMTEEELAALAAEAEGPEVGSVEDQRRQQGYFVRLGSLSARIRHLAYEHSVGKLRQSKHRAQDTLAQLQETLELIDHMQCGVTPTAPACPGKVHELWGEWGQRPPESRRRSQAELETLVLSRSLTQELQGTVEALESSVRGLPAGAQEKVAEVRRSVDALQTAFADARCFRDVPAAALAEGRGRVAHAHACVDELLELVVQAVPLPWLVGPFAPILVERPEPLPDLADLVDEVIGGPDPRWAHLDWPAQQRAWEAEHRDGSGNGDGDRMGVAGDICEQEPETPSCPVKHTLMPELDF
Target sequence (Q8WTS1 whole entry, looked up): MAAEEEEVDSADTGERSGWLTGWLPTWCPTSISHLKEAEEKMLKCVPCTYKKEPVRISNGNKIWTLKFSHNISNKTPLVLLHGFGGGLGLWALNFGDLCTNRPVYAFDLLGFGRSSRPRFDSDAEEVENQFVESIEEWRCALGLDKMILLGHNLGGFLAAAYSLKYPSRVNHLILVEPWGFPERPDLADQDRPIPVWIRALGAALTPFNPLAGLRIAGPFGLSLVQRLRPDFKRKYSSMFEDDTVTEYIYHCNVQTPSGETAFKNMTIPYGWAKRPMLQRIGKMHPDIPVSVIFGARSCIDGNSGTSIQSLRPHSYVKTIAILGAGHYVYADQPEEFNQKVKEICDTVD
TLR9-MyD88 block: inhibitors of TLR9-MyD88 association in cells, primary screen, cell-based, CHO, BLA complementation, fluorescence; CCF4 FRET ratio; inhibition, % at 4.98 µM; 340,000 tested, 0.21% active;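 active = inhibition above the mean over all tested compounds plus 3 SD, cut at about 21% in these data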
NOD2 RIPK2 conf: NOD2-RIPK2 binding disruptors, retest, confirmation, fluorescence, CHO cells, BLA complementation, triplicate; shares compounds with NOD2 RIPK2 PPI; CCF4 FRET; inhibition, % at 4.98 µM; 1,200 tested, 70% active;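 active = mean inhibition across replicates above a set limit taken from the earlier primary screen, cut at about 21% in these data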
NOD2 BLA counter: counter-screen for NOD2-RIPK2 interaction inhibitors: BLA reporter | shares compounds with NOD2 RIPK2 PPI | CHO BLA reporter, CCF4 FRET ratio, counterscreen | inhibition, % at 4.98 µM | 1,200 tested, 57% active;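 active = mean inhibition above the low-control mean inhibition plus three low-control SD, cut at about 11% in these data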
Of the large screens only hits and unclear results are named; the others gave an inactive call (follow-up assays come after a bar, where shown).

CCCCN(C)CC(O)Cn1cc(/C=C/C(=O)c2ccc(C)cc2)c2ccccc21 (stereo not drawn)	NOD2 RIPK2 PPI 31.8 (no result: TLR4-MyD88 BLA) | NOD2 RIPK2 conf 43.9 | NOD2 BLA counter 41.3
COc1ccc(NS(=O)(=O)c2ccc3ccccc3c2)c2ncccc12	NOD2 RIPK2 PPI 28.9 (no result: TLR4-MyD88 BLA) | NOD2 RIPK2 conf 30.1 | NOD2 BLA counter 17.4
Cc1nn(-c2ccccc2)c(C)c1NC(=O)COc1ccc(C#N)cc1	none
C=C(C)Cn1c2ccc(NC(=O)NCc3ccc(F)cc3)cc2c(=O)n1C	none (no result: TLR4-MyD88 BLA, TLR9-MyD88 block)
O=S(=O)(c1cccs1)N1CCN(CC(O)COc2cccc(Br)c2)CC1 (stereo not drawn)	NOD2 RIPK2 PPI 21.5 | NOD2 RIPK2 conf inactive | NOD2 BLA counter inactive
CN(C(=O)COC(=O)/C=C/c1ccc(F)cc1)c1c(N)n(Cc2ccccc2)c(=O)[nH]c1=O	none (no result: TLR4-MyD88 BLA)
CCN1CCN(Cc2ccc(NC(=O)c3ccc(C)c(NC(=O)c4ccc5n[nH]nc5c4)c3)cc2C(F)(F)F)CC1	none (no result: TLR4-MyD88 BLA)
Cc1ccc(S(=O)(=O)NC(Cc2ccccc2)C(=O)NN)cc1 (stereo not drawn)	none (no result: TLR4-MyD88 BLA)
Cc1cc(-c2cccs2)c2c(N)c(C(=O)c3ccc4c(c3)OCO4)sc2n1	none
CCOC(=O)N1CCc2c(sc(NC(=O)CN3CCN(C)CC3)c2C(=O)Nc2ccccc2)C1	none
Cc1ccc(N=C2NC(=O)/C(=C/c3cccn3C)S2)cc1	none (no result: TLR4-MyD88 BLA)
CCC1(CC)NC(=O)N(CC(=O)OC(C)C(=O)Nc2ccc(Cl)cn2)C1=O (stereo not drawn)	none (no result: TLR4-MyD88 BLA)
Cc1cccc(C)c1NC(=O)c1nc(S(=O)(=O)Cc2ccccc2)ncc1Cl	NOD2 RIPK2 PPI 54.8, ABHD5 PLIN5 PPI 71.1 (no result: TLR4-MyD88 BLA) | NOD2 RIPK2 conf 47.9 | NOD2 BLA counter inactive
Cc1ccc(/C=C2\Oc3c(ccc(O)c3CN3CCN(C)CC3)C2=O)cc1	NOD2 RIPK2 PPI 28.6 | NOD2 RIPK2 conf inactive | NOD2 BLA counter 24.9
Fc1ccc(/C=C2\CCCC3=C2Nc2ncnn2C3c2ccc(F)cc2)cc1 (stereo not drawn)	NOD2 RIPK2 PPI 25.8 | NOD2 RIPK2 conf inactive | NOD2 BLA counter 13.9
Cc1cccc2c(N=O)c(O)n(CCc3ccccc3)c12	NOD2 RIPK2 PPI 25.9 (no result: TLR4-MyD88 BLA) | NOD2 RIPK2 conf 25.1 | NOD2 BLA counter 13.8
COC(=O)Nc1ccc(SCC(=O)c2cccc([N+](=O)[O-])c2)cc1	NOD2 RIPK2 PPI 22.2 (no result: TLR4-MyD88 BLA) | NOD2 RIPK2 conf inactive | NOD2 BLA counter inactive
Cc1ccc(/C=C/C(=O)N2CCN(S(=O)(=O)c3c(C)c(C)cc(C)c3C)CC2)o1	none
Cc1ccc(C23CC4CC(CC(NC(=O)NCCN(C)C)(C4)C2)C3)cc1	none
Cc1cc(-c2ccco2)c(C#N)c2nc3ccccc3n12	NOD2 RIPK2 PPI 22.4 | NOD2 RIPK2 conf inactive | NOD2 BLA counter 14.8
CC1CCCN(Cc2c(O)ccc3c2O/C(=C\c2ccco2)C3=O)C1 (stereo not drawn)	none
Cc1cccc2c(=O)cc(C)n(Cc3ccccc3)c12	none
O=c1[nH]c2cc3c(cc2cc1CN(Cc1cccnc1)Cc1nnnn1Cc1ccco1)OCCO3	none
O=Nc1c(O)n(Cc2ccc(Cl)cc2)c2ccccc12	NOD2 RIPK2 PPI 22.5 | NOD2 RIPK2 conf 22.1 | NOD2 BLA counter 16.9
Cc1nc2c(=O)n(C)c(=O)n(C)c2nc1Cl	NOD2 RIPK2 PPI 23.9 | NOD2 RIPK2 conf 30.1 | NOD2 BLA counter inactive
CCN(CC)c1ccc(C=C(c2nnnn2-c2ccccc2)c2nnnn2-c2ccccc2)cc1	NOD2 RIPK2 PPI 26.9 | NOD2 RIPK2 conf 30.3 | NOD2 BLA counter 30.0
O=C(Nc1ccc(Cl)cc1)Nc1ccc2c(c1)N1CCN=C1S2	NOD2 RIPK2 PPI 21.6 | NOD2 RIPK2 conf 36.1 | NOD2 BLA counter 19.2
C/C(=N\NC(=O)c1cc(-c2ccncc2)nc2ccccc12)c1ccc(N2CCOCC2)cc1	NOD2 RIPK2 PPI 24.3 | NOD2 RIPK2 conf inactive | NOD2 BLA counter inactive
CCN(CC(=O)Nc1ccccc1C(F)(F)F)CC(=O)c1[nH]c(C)c(C(C)=O)c1C	none (no result: TLR4-MyD88 BLA)
CC(=O)Nc1c(Cl)cnn(-c2ccccc2)c1=O	NOD2 RIPK2 PPI 21.5 (no result: TLR4-MyD88 BLA, TLR9-MyD88 block) | NOD2 RIPK2 conf inactive | NOD2 BLA counter inactive
Cc1cc(=O)oc2cc(OCC(=O)OCC(=O)N3CCC(C)CC3)ccc12	none
